High-throughput results (PubChem)
KinaseGlo FLuc – blocks Kinase-Glo luciferase, a counter-screen artifact. Q27757. 0.28% of 200,000 active. Kinase-Glo luciferase, ATP luminescence, 8 min. Potency, µM (titrated, usually from 38.3 µM), without a hit: top-dose activity change, negative = inhibition, hits mostly inhibitors; active means well fitted inhibition curve with a large enough effect; inconclusive means small, poorly fitted or top-dose-only effect; further: potency means the concentration at half of the fitted maximal effect; nearly all actives have a fitted effect of over 60% in size
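Luminescence was the read-out, taken after 8-minute incubation at ambient temperature. Luciferase turned over luciferin with 10 uM ATP in imidazole pH 7.2 buffer containing KCl, MgCl2, Tween 20 and BSA.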
LMNA splice mod – LMNA splicing modulation. HeLa LMNA splicing GFP/RFP minigene ratio, 48 h. Potency, µM (series often up to 46.1 µM), for inactives: at the highest dose ratio change, negative = inhibition, hits mostly inhibitors. 0.01% of 200,000 active. AID 1487; active means well fitted inhibition curve with a large enough effect in the signal ratio, with a control signal flat, not every such curve was filed as active; inconclusive means small, poorly fitted or top-dose-only effect, or effect the other way, or a change in a side signal; the % refers to the signal ratio; further: potency means the concentration at half of the fitted maximal effect
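S3 HeLa cells stably expressing lamin A-EGFP splicing minigene plus DsRed2, 600 cells/well, 48 h compound exposure at 37C. Laser-scanning cytometry; analysed as GFP (500-530 nm)/RFP (575-640 nm) total intensity ratio; 0.5% DMSO vehicle.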
HPGD inh – inhibitors of human 15-hydroxyprostaglandin dehydrogenase (HPGD); P15428; Potency, µM, without a hit: top-dose activity change, negative = inhibition, hits mostly inhibitors; 4.3% of 150,000 active; purified HPGD, NADH fluorescence kinetic, PGE2 substrate; further: potency means the concentration at half of the fitted maximal effect
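20 nM HPGD preincubated 15 min at room temperature with compound in 50 mM Tris-HCl pH 8, 0.01% Tween 20. Started with 1 mM NAD+ and 30 uM prostaglandin E2; NADH fluorescence (360/450 nm) read 5 times over 30-s intervals, last minus first.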
IMPase cell inh – IMPase inhibition in cells; CHO-M1 cells, IP1 accumulation, HTRF TR-FRET ratio; inhibition (IP1 accumulation), % at 46.1 µM; 120,000 tested, under 10 active; active means well fitted curve in the direction sought with a large enough effect in the signal ratio, not every such curve was filed as active; inconclusive means small, poorly fitted or top-dose-only effect, or a change in a side signal; inactive means no such curve, though single readings can be large or run the other way; the % refers to the signal ratio;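 further: cells stimulated with carbachol in lithium chloride buffer; plate controls were DMSO basal wells for no effect and reference inhibitor wells for full effect; higher means more IMPase inhibition seen as more IP1 and lower FRET ratio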
Target sequence (P97697 whole entry, looked up): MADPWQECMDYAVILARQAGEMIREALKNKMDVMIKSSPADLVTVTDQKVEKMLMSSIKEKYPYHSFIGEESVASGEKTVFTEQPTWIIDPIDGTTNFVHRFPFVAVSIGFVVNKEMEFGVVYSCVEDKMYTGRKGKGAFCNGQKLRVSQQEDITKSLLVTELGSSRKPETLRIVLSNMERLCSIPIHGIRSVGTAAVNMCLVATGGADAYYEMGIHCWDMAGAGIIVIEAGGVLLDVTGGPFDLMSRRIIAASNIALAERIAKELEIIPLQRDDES
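Carbachol-driven Gq signalling in CHO-M1 cells (2000/well) generates IP1. Compounds that block IMPase raise IP1 and so reduce the FRET signal from Eu-anti-IP1 and d2-IP1 after a 10 min room-temperature lysis.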
ALDH1A1 inh – blocks purified human ALDH1A1 activity; P00352; Purified ALDH1A1, NADH fluorescence, propionaldehyde substrate; Potency, µM (series often up to 75.3 µM), inactives show top-dose activity, negative = inhibition, hits mostly inhibitors; 7.3% of 220,000 active; AID 1030;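 further: potency means the concentration at half of the fitted maximal effect; plate controls were no enzyme wells and a reference inhibitor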
Target sequence (P00352 whole entry, looked up): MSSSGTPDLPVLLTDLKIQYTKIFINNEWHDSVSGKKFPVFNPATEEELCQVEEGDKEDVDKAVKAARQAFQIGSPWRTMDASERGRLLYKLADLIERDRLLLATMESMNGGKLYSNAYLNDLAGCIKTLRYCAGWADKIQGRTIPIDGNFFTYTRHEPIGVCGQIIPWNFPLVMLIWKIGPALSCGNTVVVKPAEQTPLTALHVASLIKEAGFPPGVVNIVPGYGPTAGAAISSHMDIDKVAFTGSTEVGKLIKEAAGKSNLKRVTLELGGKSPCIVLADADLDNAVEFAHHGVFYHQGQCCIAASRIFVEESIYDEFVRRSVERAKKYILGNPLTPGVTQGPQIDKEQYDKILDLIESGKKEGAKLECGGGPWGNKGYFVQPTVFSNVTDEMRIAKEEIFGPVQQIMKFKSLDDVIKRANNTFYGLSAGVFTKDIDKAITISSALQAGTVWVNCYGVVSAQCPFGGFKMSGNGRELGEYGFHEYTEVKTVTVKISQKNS
PNC assembly inh – blocks assembly of the perinucleolar compartment; PC3M PTB-GFP, PNC prevalence imaging, 16 h; hits give low values; activity change (PNC), negative = inhibition, % at 10 µM; 3.1% of 140,000 active; AID 2417;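 active means readout at or below -70, meaning at least 70% loss of cells showing the perinucleolar compartment, a nuclear body marking cancer cells; inconclusive means readout between -30 and a set limit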;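 further: plate controls were DMSO wells for no effect and camptothecin positive control wells for full effect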
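PC3M cells stably expressing PTB-GFP, 750–1000 cells/well, treated 16 h at 37 °C with compound (23 nl of library stock), in duplicate. After paraformaldehyde fixation and Hoechst stain, imaged at 20x; PNC prevalence scored by image analysis.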
Active calls of the source: *; ? = inconclusive; / = no result shown; [ ] = another dose, or the depositor's remark. Rows were chosen to be rich in hits. Some 10% of all compounds tested hit in one or more screens of this group. Unless noted, the call rests on the fitted dose curve; in most records, active means well fitted inhibition curve with a large enough effect (not every such curve was filed as active); inconclusive means small, poorly fitted or top-dose-only effect, or another doubt; inactive means no such curve, though single readings can be large or run the other way. Unless noted, on the % scale 0 is the no-effect control and ±100 the full control effect.

SMILES | KinaseGlo FLuc | LMNA splice mod | HPGD inh | IMPase cell inh | ALDH1A1 inh | PNC assembly inh
COc1cccc(NC(=O)c2sc3nc(C)c(C(=O)Nc4ccc(C)cc4C)c(-c4ccc(C)o4)c3c2N)c1 | / | / | / | -4 | / | /
O=C(c1ccc2c(c1)OCO2)C1CCCN(C(=O)c2cnn(Cc3ccccc3)c2)C1 (centres undefined) | 0% | ? | / | / | 25µM* | /
O=S(=O)(c1ccc(Br)cc1)N1CCN(S(=O)(=O)c2ccc(Br)cc2)CC1 | -3%[7.66 µM] | / | 1% | / | -2%[13.5 µM] | /
CN(c1ccc(Cl)cc1)c1cc(=O)n(C)c2ccccc12 | -1% | ? | 7.9µM* | -24 | 10% | ?
CN1/C(=C/C=C(/C#N)C(N)=O)C(C)(C)c2ccccc21 | -2% | 8% | -13% | 7 | 6% | -85*
COC(=O)c1c(NC(=O)CN2CCC3(O)CCCCC3C2c2ccc(OC)cc2OC)sc(C)c1C (centres undefined) | -4% | ? | 20µM* | 8 | 2.5µM* | 58
O=C(Cc1nc(-c2ccc([N+](=O)[O-])cc2)cs1)Nc1ccccc1 | -1% | -4% | -19% | 6 | 8.9µM* | -100*
Cc1ccc(C)c(CSc2nnc(-c3ccccn3)n2N)c1 | 4% | 17% | 16µM* | 13 | 10µM* | ?
COC(=O)c1sc(Nc2ccccc2)nc1C | -6% | 10% | 22µM* | -1 | -4% | -5
CCn1c(C(=O)NCCCN2CCc3ccccc3C2)cc2sccc21 | 3% | -5% | -11% | 11[1.84 µM] | -3% | ?
COc1ccccc1CNC(=O)C1CCCN1S(=O)(=O)c1cccc2cccnc12 (centres undefined) | 3% | -6% | 22µM* | -8 | ? | 0
Cc1ccc(C2CCN(C(=O)Nc3ccc(C)c(C)c3)C2)cc1 (centres undefined) | / | 13%[46 µM] | / | / | / | /
COc1ccc(NC(=S)NC(NC(=O)c2ccc(Cl)cc2Cl)C(Cl)(Cl)Cl)c([N+](=O)[O-])c1 (centres undefined) | -2% | ? | -18% | 0 | 22µM* | -18
C=CCC(Nc1ccc(OC)cc1)(C(=O)OCC)c1ccccc1 (centres undefined) | -1% | / | -2% | / | -1% | /
Cc1ccc(C)n1-c1nc(=S)[nH][nH]1 | -2% | -1% | 16µM* | 2 | 25µM* | -5
CCCn1cnc2c(c1=O)c1nc3ccccc3nc1n2CCC1=CCCCC1 | 1% | -6% | -14% | 6 | -8% | -7
CCOc1ccccc1NC(=O)N1CCN(Cc2nc3ccc(C)cc3o2)CC1 | / | -7%[46 µM] | / | / | / | /
COc1ccc(CCNc2oc(-c3ccc(C)cc3)nc2C#N)cc1OC | -1% | ? | ? | 4 | ? | -108*
CC(C)Cn1c2nc3ccccc3nc2c2c(=O)n(CCN3CCOCC3)cnc21 | 1% | 0% | ? | -4 | ? | 31
Cc1ccccc1NC(=O)CSC1=Nc2ccccc2C2=NC(Cc3ccccc3)C(=O)N12 (centres undefined) | / | -1%[46 µM] | / | / | / | /
Cc1cc(C)nc(NC(=O)CSc2nc3ccccc3s2)n1 | 5% | -6% | -13% | 3 | -1% | 12
COc1ccc(C(=O)N2CCC3(CC2)CN(c2ccc(-c4ccccc4)cc2)C3)cc1 | -2% | / | -4% | / | 1% | /
COc1ccc(S(=O)(=O)N(C(C)=O)c2ccc3oc(=O)sc3c2)cc1 | -1% | ? | 20µM* | 8 | ? | 4
CC1=NN(c2ccc(C)c(C)c2)C(=O)/C1=C\C=C\c1ccc([N+](=O)[O-])o1 | -8% | / | / | / | 8.9µM* | /
CCCCc1nn2c(=O)cc(COC(=O)c3cccc(NC(=O)c4cccc(Cl)c4)c3)nc2s1 | / | 5%[46 µM] | / | / | / | /
SMILES | KinaseGlo FLuc | LMNA splice mod | HPGD inh | IMPase cell inh | ALDH1A1 inh | PNC assembly inh
CCn1c(COc2ccc(C)cc2)nnc1SCC(=O)C(C)(C)C | -2% | ? | -8% | -3 | -15% | -18
Cc1ccc(Oc2ccc(OCC(=O)NC(CC(C)C)C(=O)O)cc2)cc1 (centres undefined) | 4% | -13%[46 µM] | / | / | 6.3µM* | /
CCN(CC)S(=O)(=O)c1ccc2c(c1)nc(CN(C)C(=O)Nc1ccc(C)c(Cl)c1)n2C | / | 0%[46 µM] | / | / | / | /
Cc1ccc2c(c1)N(CCC(=O)NCc1ccccn1)C(=O)CO2 | -5% | -2% | -6% | 9 | 22µM* | -2
CCOC(=O)C1(C)C=C(Nc2ccc(OC)cc2)C(=O)N1c1ccc(OC)cc1 (centres undefined) | -1% | -11% | ? | 1 | 2.8µM* | 25
COC(=O)c1sc(=S)n(-c2cc(F)ccc2F)c1N | -2% | 8%[0.0737 µM] | 28µM* | 8 | 25µM* | 61
COc1ccc(N(C)C(=S)Nc2ccc3nc(C)c(C)nc3c2)cc1 | 5% | -13% | -10% | -14 | 10µM* | 15
O=C(NC1CSC/C1=N\O)c1ccccc1 (centres undefined) | -2% | 5% | -11% | -5 | 22µM* | 10
CCC1CN(C(=O)N2CCC(C(=O)N(C)Cc3ccccc3)CC2)c2ccccc2O1 (centres undefined) | / | -11%[46 µM] | / | / | / | /
O=C(NCc1ccc(Cl)cc1)c1ccc(Cl)cc1[N+](=O)[O-] | 2% | -1% | 16µM* | 1 | 6% | -9
Cc1cccc2cc3c(N)c(C#N)sc3nc12 | 10% | -1% | -7% | 0 | -9% | ?
COC(=O)CCC/C=C1/SCC(NC(=O)c2ccccc2)C1=O (centres undefined) | -3% | 5% | 25µM* | 11 | 7.9µM* | 14
COc1ccc(C(=O)NC(=S)Nc2nc(C)c(C(=O)N(C)C)s2)cc1 | -4% | -1% | -16% | -2 | ? | ?
COc1ccc(C2C(C(=O)NCc3ccccn3)c3ccccc3C(=O)N2C)cc1OC (centres undefined) | -4% | 4% | -15% | -2 | -5% | -88*
CCOC(=O)c1c(C)cc(O)c(C=O)c1O | -7% | / | -10% | / | -13% | /
COc1ccc(-c2csc(NC(=O)CN3C(=O)CCC3=O)n2)cc1 | 1% | / | / | / | 12% | /
CC(C)c1ccc(S(=O)(=O)N2CCN(CC(=O)Nc3ccccc3C(F)(F)F)CC2)cc1 | / | 2%[46 µM] | / | / | / | /
Cc1cccc2nc(CSc3nnnn3-c3ccccc3)cn12 | 4% | 3% | 2% | 4 | 10µM* | 7
COc1cccc(-n2cc(C(=O)Oc3ccc(F)cc3)c3ccccc3c2=O)c1 | / | -12%[46 µM] | / | / | / | /
CN(CCO)Cc1ncccc1O | -1%[7.66 µM] | / | -10% | / | -3%[13.5 µM] | /
CC(=O)Nc1c(C)nn(-c2ccccc2)c1N1CCC(C(=O)Nc2ccc(Cl)cc2C)CC1 | / | 4%[46 µM] | / | / | / | /
CC(C)(C)c1onc(OCP(=O)(O)O)c1C[C@@H](N)C(=O)O | / | / | / | 5 | / | /
COC(=O)NC(C(=O)OC)(C(=O)OC)c1ccccc1 | 0% | / | -3% | / | 4% | /
CCC(C)NC(=O)c1c(C)oc2nc(C)nc(N3CCOCC3)c12 (centres undefined) | / | -8%[46 µM] | / | / | / | /
O=C(c1cc(-c2ccco2)nn1-c1cccc(Cl)c1)N1CCCCC1 | 4% | 1% | 1.6µM* | 2[1.84 µM] | 3.5µM* | ?
